Rows were chosen to be rich in hits. Some 28% of all compounds tested hit in one or more screens of this group.
CYP2C19 act – human CYP2C19 activators, primary screen, biochemical, luminescence; Cytochrome P450 2C19 (Homo sapiens), P33261; 96,000 tested, under 10 active; activation factor at 5 µM; recombinant CYP2C19, luciferin-H EGE luminescence; stronger effect = higher value; 0 = fully inhibited enzyme, 1 = untreated enzyme;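 active means activation factor of at least 2 at 5 µM in the primary screen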;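 further: 0 = wells with 2.5 mM tranylcypromine and 1 = vehicle-only wells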
D1 mod – D1 CRE-luciferase signal change, two-sided – cell-based, HEK293 D1, dopamine EC30, D1 allosteric modulator project, primary screen; dopamine EC30 potentiation; actives deviate in either direction; B-score at 10 µM; 5.9% of 58,000 active; AID 641, 2007;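 active means luminescence count or its row- and column-corrected plate score outside the 99.7% band of the plate's sample wells, on either side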
Target sequence (P21728 whole entry, looked up): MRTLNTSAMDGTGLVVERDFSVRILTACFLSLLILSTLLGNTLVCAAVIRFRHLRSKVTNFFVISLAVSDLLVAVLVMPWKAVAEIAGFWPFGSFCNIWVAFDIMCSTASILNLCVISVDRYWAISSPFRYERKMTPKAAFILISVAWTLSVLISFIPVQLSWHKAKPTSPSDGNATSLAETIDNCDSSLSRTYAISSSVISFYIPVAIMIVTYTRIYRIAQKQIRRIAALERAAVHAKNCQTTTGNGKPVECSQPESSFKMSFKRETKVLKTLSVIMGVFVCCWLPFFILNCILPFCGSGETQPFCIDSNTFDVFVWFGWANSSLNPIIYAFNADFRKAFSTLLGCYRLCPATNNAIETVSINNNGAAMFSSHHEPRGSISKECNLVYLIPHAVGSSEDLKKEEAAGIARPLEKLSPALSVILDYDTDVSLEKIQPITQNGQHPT
CYP2C9 inh – blockers of cytochrome P450 2C9 activity – biochemical, luminescence, ADME assay, primary screen | P11712 | CYP2C9 Supersomes, luciferin-H conversion | inhibition, % at 5 µM | 20% of 96,000 active | AID 777, 2007;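 active means blocking of liver enzyme CYP2C9 beyond about 50% at 5 µM, limit read from the data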
CYP2C19 inhib – blockers of cytochrome P450 2C19 activity – biochemical, luminescence, ADME assay, primary screen. P33261. inhibition, % at 5 µM. AID 778, 2007. CYP2C19 Supersomes, luciferin-H EGE luminescence, 30 min. 21% of 96,000 active;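 active means CYP2C19 inhibition above a set limit at 5 µM in the primary screen, cut at about 50% in these data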;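 further: plate controls were negative control wells for no effect and 2.5 mM tranylcypromine positive control for full effect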
CYP2C9 activ – human CYP2C9 activators, primary screen, biochemical, luminescence. Cytochrome P450 2C9 (Homo sapiens), P11712. recombinant CYP2C9, luciferin-H conversion; stronger effect = higher value; factor 1 = untreated enzyme, 0 = blocked. activation factor at 5 µM. 1.4% of 96,000 active. AID 1024, 2008;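 active means activation factor of 2 or more for CYP2C9 at a 5 µM dose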;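 further: 0 = sulfaphenazole-blocked wells and 1 = vehicle-only wells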
hDAT+cocaine – changed hDAT dopamine uptake under cocaine IC80, either direction, primary screen, cocaine antagonist project, cell-based, LLC-PK1 hDAT, [14C]-dopamine uptake, MLSMR. Sodium-dependent dopamine transporter (Homo sapiens), Q01959. LLC-PK1 hDAT cells, [14C]-dopamine uptake with cocaine IC80; actives deviate in either direction. B-score at 10 µM. 1.3% of 110,000 active. AID 449768, 2010;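 active means Z score or B-score, a plate-position-corrected score, falls beyond the plate's 99.7% confidence bounds, in either direction; inactive means both scores lie inside the 99.7% bounds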;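 further: scored against the spread of the other compound wells on the same plate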
* = called active by the depositor.

How did O=C(CSc1ccccn1)Nc1ccc(Br)cn1 do in these assays?
CYP2C19 act: 0.5; D1 mod: -0.522; CYP2C9 inh: 14.6; CYP2C19 inhib: 53.9*; CYP2C9 activ: 0.9; hDAT+cocaine: -0.688

What do the screens show for `CN1CC2CCCC3(C1)C(=O)NC1(CCCCC1)N=C23` (stereo not given)?
CYP2C19 act: 1; CYP2C9 inh: -13.9; CYP2C19 inhib: 0.8; CYP2C9 activ: 1.1; hDAT+cocaine: -0.834

Results for Cc1ccc(C)c(N2CCN(C(=O)CN(C)S(=O)(=O)c3ccc4c(c3)CCC(=O)N4)CC2)c1 ?
CYP2C19 act: 0.5; CYP2C9 inh: 81.6*; CYP2C19 inhib: 50.6*; CYP2C9 activ: 0.2; hDAT+cocaine: 0.982

How did COc1ccc(CCn2c(C)cc(C(=O)CSc3nnnn3-c3ccccc3)c2C)cc1OC do in these assays?
CYP2C19 act: 0.6; D1 mod: -0.651; CYP2C9 inh: -114.6; CYP2C19 inhib: 42.0; CYP2C9 activ: 2.1*; hDAT+cocaine: -0.308

How did C=CCN(c1ccc(C(=O)NCCc2ccccc2)cc1)S(C)(=O)=O do in these assays?
CYP2C19 act: 0.9; CYP2C9 inh: -9.6; CYP2C19 inhib: 10.5; CYP2C9 activ: 1.1; hDAT+cocaine: -0.564

How did Cc1noc(C)c1S(=O)(=O)Nc1ccc(C(=O)N2CCc3ccccc3C2)cc1 do in these assays?
CYP2C19 act: 0.9; D1 mod: -0.453; CYP2C9 inh: 58.9*; CYP2C19 inhib: 12.7; CYP2C9 activ: 0.4; hDAT+cocaine: 0.491

Results for O=C1CC(c2ccc(S(=O)(=O)N3CCN(c4ccccc4)CC3)cc2)CN1 (stereo not given) ?
CYP2C19 act: 0.9; D1 mod: -0.687; CYP2C9 inh: 19.3; CYP2C19 inhib: 9.7; CYP2C9 activ: 0.8; hDAT+cocaine: 2.84

What do the screens show for `COC(=O)C1=C(C)N(CC(C)C)C(=O)C1`?
CYP2C19 act: 0.3; CYP2C9 inh: 23.0; CYP2C19 inhib: 71.4*; CYP2C9 activ: 0.8; hDAT+cocaine: 0.681

What do the screens show for `COC(=O)c1c(NC(=O)CSc2nnnn2-c2ccccc2)sc2c1CCCC2`?
CYP2C19 act: 0.7; CYP2C9 inh: 71.5*; CYP2C19 inhib: 31.6; CYP2C9 activ: 0.3; hDAT+cocaine: 2.24

Results for CCC(=O)NC1(C(F)(F)F)C(=O)Nc2c1c(=O)n(C)c(=O)n2C (stereo not given) ?
CYP2C19 act: 0.3; D1 mod: 0.255; CYP2C9 inh: 58.0*; CYP2C19 inhib: 72.0*; CYP2C9 activ: 0.4; hDAT+cocaine: 0.465

Results for CCCN1Cc2cccc(C(=O)Nc3cc(OC)cc(OC)c3)c2C1=O ?
CYP2C19 act: 0.9; D1 mod: 0.0255; CYP2C9 inh: 46.1; CYP2C19 inhib: 12.4; CYP2C9 activ: 0.5; hDAT+cocaine: -0.342

How did CC(C)c1nc(SCc2c(F)cccc2Cl)c2c(=O)n(C)c(=O)n(C)c2n1 do in these assays?
CYP2C19 act: 1; D1 mod: -3.68*; CYP2C9 inh: 67.2*; CYP2C19 inhib: 1.3; CYP2C9 activ: 0.3; hDAT+cocaine: 3.27*

Results for CCCc1cc(-c2[nH]ncc2-c2ccc(C(=O)OCC)o2)c(O)cc1O ?
CYP2C19 act: 0.3; D1 mod: 0.0432; CYP2C9 inh: 97.9*; CYP2C19 inhib: 70.4*; CYP2C9 activ: 0; hDAT+cocaine: -0.441

What do the screens show for `COC(=O)c1ccccc1NC(=O)CNC(=O)c1ccco1`?
CYP2C19 act: 0.7; D1 mod: 0.273; CYP2C9 inh: 30.9; CYP2C19 inhib: 33.0; CYP2C9 activ: 0.7; hDAT+cocaine: -0.679

What do the screens show for `Cn1cccc1Cc1nnc(SCC(=O)Nc2cccc(F)c2)n1-c1ccc(F)cc1`?
CYP2C19 act: 0.7; D1 mod: 0.0643; CYP2C9 inh: 21.8; CYP2C19 inhib: 29.4; CYP2C9 activ: 0.8; hDAT+cocaine: -0.718

What do the screens show for `O=C(CSc1ncnc2c1oc1ccccc12)Nc1ccccc1F`?
CYP2C19 act: 1.1; D1 mod: 0.622; CYP2C9 inh: 20.5; CYP2C19 inhib: -12.9; CYP2C9 activ: 0.8; hDAT+cocaine: 0.0874

What do the screens show for `COc1ccc(S(=O)(=O)N2N=C(C)Oc3ccccc3C2=O)cc1`?
CYP2C19 act: 0.4; CYP2C9 inh: 8.6; CYP2C19 inhib: 64.8*; CYP2C9 activ: 0.9; hDAT+cocaine: -0.871

How did Cc1ccc(NC(=O)N2CCOCC2)c(C)c1 do in these assays?
CYP2C19 act: 1; CYP2C9 inh: 1.3; CYP2C19 inhib: 4.0; CYP2C9 activ: 1; hDAT+cocaine: 0.0129
